These results are taken from PubChem BioAssay (NCI).

Several values for one entry are separate records, joined by “and”; a condition that tells them apart may be missing. Identical values can stand only once. This is part of a sample that, as a whole, favours compounds with a hit. Of some 83,000 tested, about 20% had one in any assay.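 The test compound was applied at a single concentration to cells in 96-well plates for 48 hours, and percent growth was recorded.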 Activity calls are given as the source filed them. How the source made its calls: active means growth percent below 10; inactive means the rest.

Test in all cases: NCI-60 one-dose screen, 48 h (100 = growth as untreated, 0 = no growth, -100 = all killed)
Details in all cases: 10 µM

The subject of assay [1] is NCI-H23 lung.
Assay [2] deals with NCI-H522 lung.
Assay [3] relates to MALME-3M melanoma.
Assay [4] deals with MDA-MB-231 breast.
The test system of assay [5] is M14 melanoma.
The test system of assay [6] is UACC-62 melanoma.
Assay [7] deals with LOX IMVI melanoma.
Assay [8] concerns SK-MEL-28 melanoma.
Assay [9] deals with SR leukemia.
Assay [10] relates to OVCAR-8 ovarian.
Assay [11] relates to OVCAR-5 ovarian.
For assay [12], the system named is OVCAR-4 ovarian.
Assay [13] has as its system SK-OV-3 ovarian.
The test system of assay [14] is IGROV1 ovarian.
The test system of assay [15] is HS 578T breast.
Assay [16] concerns T-47D breast.
In assay [17] the test system is SW-620 colon.
Assay [18] deals with MCF7 breast.
The subject of assay [19] is HCT-116 colon.
Assay [20] has as its system KM12 colon.

`COC1[C@@H]2C[C@H]3C(C)(C)O[C@@](C/C=C(/C)C(=O)O)(C2=O)[C@]32Oc3c(CC=C(C)C)c4c(c(O)c3C(=O)[C@H]12)C=CC(C)(C)O4` (some centres undefined): the growth was -64.5% (active) in assay [1]; -68.6% (active) in [2]; -90.2% (active) in assay [3]; -18.3% (active) in assay [4]; -53.9% (active) in assay [5]; -70% (active) in assay [6]. Besides, the growth was -97.2% (active) in assay [7]; -61.4% (active) in [8]; 1.28% (active) in assay [9]; -58.5% (active) in assay [10]; -40% (active) in assay [11]; -33.7% (active) in assay [12]. For the same compound, the growth in assay [13] is 13.7% (inactive); in assay [14], -26% (active); in [15] it was 22.9% (inactive); in [16], -27.2% (active); in [17] it was -14.7% (active); in assay [18], -78.8% (active). The growth in assay [19] is -61.4% (active); in assay [20] it was -84.3% (active).
Take `CN1C(=O)[C@]23SSC1(C)C(=O)N2[C@H]1Nc2ccccc2C1([C@@]12c4ccccc4N[C@@H]1N1C(=O)C4(C)SS[C@]1(C(=O)N4C)[C@H]2O)[C@@H]3O` (some centres undefined): the growth in assay [1] is -66.4% (active); in assay [2], -84.4% (active); in assay [3], -81.5% (active); in assay [4], -52.1% (active); in assay [5], -90% (active); in [6] it was -79.2% (active). Moreover, the growth was -89.9% (active) in assay [7]; -96.5% (active) in assay [8]; 0.169% (active) in [9]; -76.1% (active) in assay [10]; -66.2% (active) in [11]; -98.7% (active) in assay [12]. The growth was -98.8% (active) in assay [13]; -71.7% (active) in [14]; -49.4% (active) in assay [15]; -81.3% (active) in assay [16]; -88.2% (active) in assay [17]; -77.4% (active) in assay [18]. The growth is -99.5% (active) in assay [19] and -94.4% (active) in [20].
Take `CC1=C(CCC=NNC(N)=O)C2=C(C)C3(CC3)[C@@](C)(O)C(=O)C2=C1`: the growth is -35.2% (active) in assay [1]; -62% (active) in assay [2]; -71.1% (active) in assay [3]; -5% (active) in assay [4]; -84.4% (active) in [5]; -54.9% (active) in assay [6]. Moreover, the growth in assay [7] is -31.9% (active); in [8], -48.8% (active); in assay [9], 29.9% (inactive); in [10], -36.1% (active); in [11], -6.93% (active); in [12], -33.3% (active). Also, the growth in assay [13] was -52.1% (active); in [14] it was -17.8% (active); in assay [15], -23.6% (active); in [16], -9.73% (active); in [17], 55.4% (inactive); in assay [18] it was 6.29% (active). The growth was 1.32% (active) in assay [19] and 6.64% (active) in assay [20].
For the compound `N#Cc1c(-n2c(Br)c(Br)c3cc(Br)ccc32)[nH]c2c(Br)cc(Br)cc12`, the growth in [1] is -36.4% (active); in [2] it was -14.8% (active); in [3], -17.4% (active); in assay [4], -2.11% (active); in [5], -32.4% (active); in assay [6], -30.8% (active). Further, the growth was -25.2% (active) in assay [7]; 5.46% (active) in assay [8]; 0.987% (active) in assay [9]; 1.23% (active) in [10]; 33% (inactive) in assay [11]; 20.4% (inactive) in [12]. Besides, the growth in assay [13] was -44.3% (active); in assay [14], 25.4% (inactive); in [15], -6.84% (active); in [16] it was -13% (active); in assay [17], 4.15% (active); in assay [18] it was -13.6% (active). For the same compound, the growth is -66.1% (active) in assay [19] and -19.4% (active) in assay [20].
In the case of `Cc1ccc(CNc2nc3ccc(OC/C(=C/F)CN)cc3o2)cn1`, the growth was 88.4% (inactive) in assay [1]; 105% (inactive) in assay [3]; 79.6% (inactive) in [4]; 99.8% (inactive) in assay [5]; 90.8% (inactive) in assay [6]; 88.4% (inactive) in assay [7]. For the same compound, the growth in [8] was 107% (inactive); in assay [9], 101% (inactive); in assay [10] it was 108% (inactive); in assay [11] it was 103% (inactive); in assay [12], 88.1% (inactive); in assay [13] it was 105% (inactive). The growth in [14] is 78.5% (inactive); in assay [15] it was 101% (inactive); in assay [16], 101% (inactive); in [17], 97.6% (inactive); in assay [18] it was 88.8% (inactive); in assay [19], 100% (inactive). For the same compound, the growth in assay [20] was 103% (inactive).
For `C/C=C/CC(C)C(O)[C@H](NC(=O)[C@@H]1CCCN1C(=O)C(C)(C)NC(=O)CCCCCCCCC)C(=O)N[C@@](C)(CC)C(=O)N[C@@H](CCC(N)=O)C(=O)N[C@H](CCC(N)=O)C(=O)NC(C)(C)C(=O)NC(C)(C)C(=O)N[C@@H](CCC(N)=O)C(=O)N[C@H](CC(C)C)C(=O)N[C@H](CO)CC(C)C` (some centres undefined), the growth is 15.6% (inactive) and 49.3% (inactive) in assay [1]; -32.9% (active) and -26.1% (active) in assay [2]; -65.1% (active) and -22% (active) in assay [3]; -32.1% (active) and 53.6% (inactive) in assay [4]; -43.6% (active) and 20.4% (inactive) in assay [5]; -19.1% (active) and 54.4% (inactive) in assay [6]. The growth was -57.3% (active) and 1.46% (active) in assay [7]; -92.6% (active) and -78.4% (active) in assay [8]; -32.1% (active) and 8.34% (active) in assay [9]; 5.65% (active) and 38.4% (inactive) in assay [10]; 2.04% (active) and 49.9% (inactive) in assay [11]; 81% (inactive) and 87.9% (inactive) in assay [12]. For the same compound, the growth in assay [13] was 37.6% (inactive) and 80.8% (inactive); in assay [14], 34% (inactive) and 72.2% (inactive); in [15], -51.7% (active) and -15.4% (active); in assay [16], 28.6% (inactive) and 52% (inactive); in assay [17], 38.1% (inactive) and 93% (inactive); in assay [18] it was -2.63% (active) and 45.8% (inactive). Besides, the growth was 33.5% (inactive) and 78.4% (inactive) in assay [19]; -32.5% (active) and 10.3% (inactive) in [20].
